Pol kappa inh = qHTS for Inhibitors of Polymerase Kappa. DNA polymerase kappa (Homo sapiens), Q9UBT6. Potency, µM (titrated, usually from 107 µM), inactives show at the highest dose activity, negative = inhibition, usual class: inhibitors. purified Pol kappa, fluorescent DNA synthesis assay, 10 min. hit rate 0.53% among 400,000; also: potency is read from the fitted curve at half-maximal effect; % is scaled to controls: 0 for no effect and ±100 for the full control effect
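First, compounds were pin-transferred onto 10 nM Pol kappa. After 15 min at room temperature, substrate was added to 50 nM final. Fluorescence was then measured kinetically at 0 and 10 min.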
POLH inh = qHTS for Inhibitors of Polymerase Eta; Potency, µM (doses to about 114 µM), for the others: at the top dose activity change, negative = inhibition, most hits filed as inhibitors; hit rate 1.2% among 390,000; recombinant Pol eta, fluorescent DNA replication assay; DNA polymerase eta (Homo sapiens), Q9Y253; also: potency is read from the fitted curve at half-maximal effect; % is scaled to controls: 0 for no effect and ±100 for the full control effect
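Pol eta (10 nM) was preincubated with compounds for 15 min at room temperature, after which fluorescent replication substrate (50 nM final) was added to start the reaction. Fluorescence was read kinetically at 0 and 10 min.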
PI5P4Ka inh = qHTS for Inhibitors of phosphatidylinositol 5-phosphate 4-kinase (PI5P4K); AID 652105, 2013; Phosphatidylinositol 5-phosphate 4-kinase type-2 alpha (Homo sapiens), P48426; PI5P4Kalpha enzyme, ADP-Glo luminescence, 60 min; active compounds read low; hit rate 1.2% among 330,000; max response, %; active = max response of -50% or lower; inconclusive = between -30% and -50%; inactive = -30% or higher; also: value at the top dose of about 77 µM; % is scaled to controls: 0 for no effect and ±100 for the full control effect
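Controls without substrate or without enzyme flank wells where PI5P4Kalpha converts substrate using 5 microM ATP (final). Incubation lasts 60 minutes at room temperature; ADP formed is read by ADP-Glo luminescence.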
POLI inh = qHTS for Inhibitors of Polymerase Iota; DNA polymerase iota (Homo sapiens), Q9UNA4; hit rate 1% among 390,000; Pol iota fluorescent replication assay, 10 min; Potency, µM (titrated, usually from 115 µM), for inactives: at the top dose activity, negative = inhibition, hits mostly inhibitors; also: potency is read from the fitted curve at half-maximal effect
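Pol iota at 10 nM preincubated 15 min with compounds at room temperature; reaction started with fluorescent substrate, 50 nM final. Fluorescence read kinetically at 0 and 10 min; buffer-only wells as negative control.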
12-LOX inh = Primary qHTS assay for inhibitors of human arachidonate 12S-lipoxygenase (ALOX12): Round 2; Potency, µM (series often up to 108 µM), without a hit: at the top dose activity change, negative = inhibition, hits mostly inhibitors; hit rate 1.1% among 580,000; Polyunsaturated fatty acid lipoxygenase ALOX12 (Homo sapiens), P18054; purified 12hLO, xylenol orange hydroperoxide absorbance; also: potency is read from the fitted curve at half-maximal effect; % is scaled to controls: 0 for no effect and ±100 for the full control effect
Target sequence (P18054 whole entry, looked up): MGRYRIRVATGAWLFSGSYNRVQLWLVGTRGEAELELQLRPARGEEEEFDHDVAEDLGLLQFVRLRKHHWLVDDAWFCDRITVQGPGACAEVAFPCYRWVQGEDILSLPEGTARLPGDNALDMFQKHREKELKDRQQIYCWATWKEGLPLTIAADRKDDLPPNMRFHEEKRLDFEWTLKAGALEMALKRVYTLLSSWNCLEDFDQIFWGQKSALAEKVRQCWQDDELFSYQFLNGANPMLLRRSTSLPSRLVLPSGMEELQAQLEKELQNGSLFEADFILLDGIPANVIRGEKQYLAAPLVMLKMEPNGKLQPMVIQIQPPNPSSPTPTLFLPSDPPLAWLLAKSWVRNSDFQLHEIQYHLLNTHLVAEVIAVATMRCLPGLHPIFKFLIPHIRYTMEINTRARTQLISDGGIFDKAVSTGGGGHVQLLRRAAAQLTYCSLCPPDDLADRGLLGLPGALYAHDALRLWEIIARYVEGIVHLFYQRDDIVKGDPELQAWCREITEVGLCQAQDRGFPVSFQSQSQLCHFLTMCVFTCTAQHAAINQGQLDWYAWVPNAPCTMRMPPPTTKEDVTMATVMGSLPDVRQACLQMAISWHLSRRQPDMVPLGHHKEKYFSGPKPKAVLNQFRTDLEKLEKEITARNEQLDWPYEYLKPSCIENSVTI
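Purified human 12hLO at 150 nM in 25 mM Hepes, 0.01% Triton X-100, pH 7.0, preincubated 15 min at room temperature with compound. Reaction started with 40 uM arachidonic acid, 30 min at room temperature. Hydroperoxide measured by Fe-xylenol orange, 573/405 nm absorbance ratio.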
POLB inh = qHTS Assay for Inhibitors of DNA Polymerase Beta; hit rate 1.3% among 340,000; AID 485314, 2010; P06746; Pol beta primer extension/strand displacement, fluorescence kinetic; Potency, µM (doses to about 114 µM), inactives show at the highest dose activity change, negative = inhibition, hits mostly inhibitors; also: potency is read from the fitted curve at half-maximal effect; % is scaled to controls: 0 for no effect and ±100 for the full control effect
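Homogeneous kinetic assay of primer extension and strand displacement by 10 nM Pol beta, preincubated 15 min at room temperature with compound before 50 nM substrate (final) was added. Read at 0 and 10 min; four-parameter Hill fit.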
The depositor's hits bear a star; u = inconclusive; x = no result shown; [ ] = remark or other dose. Compounds with a hit are over-represented: about 2.9% of the library has one in this group of screens. Unless noted, calls follow the shape of the dose curve; as a rule, active = well fitted inhibition curve with a large enough effect; inconclusive = small, poorly fitted or top-dose-only effect, or another doubt; inactive = no such curve, though single readings can be large or run the other way.

SMILES | Pol kappa inh | POLH inh | PI5P4Ka inh | POLI inh | 12-LOX inh | POLB inh
CCc1nc2c(c(-c3ccc(Cl)cc3)n1)CN(Cc1ccc(C(F)(F)F)cc1)CC2 | x | x | x | x | 32% | x
Cc1sc(/N=C/c2ccc(Br)cc2)c(C#N)c1C | x | x | x | x | 18µM* | x
COc1c(O)cc2oc3cc(O)c(CC=C(C)C)c(O)c3c(=O)c2c1CC=C(C)C | u | x | x | x | 87% | x
COCCCn1c(-c2ccco2)nc2ccccc2c1=O | 7% | -5% | 0 | 6% | -1% | 34%
COc1ccc(C(=O)N2CCC3(CC2)C(=NC2CCCCC2)NC(=O)N3c2cccc(OC)c2)cc1 | x | x | x | x | 4%[6.33 µM] | x
N#C/C(=C\c1ccc(-c2cccc(Br)c2)o1)c1nc2ccccc2[nH]1 | x | x | x | x | 13% | x
COC(=O)c1sc(NC(=S)NNC(=O)c2c(Br)c(C)nn2C)c(C(=O)OC)c1C | -35% | 50µM* | u | u | u | 22µM*
CCn1ncc(/C=C2/SC(=S)NC2=O)c1C | -6% | -17% | -66* | -8% | -21% | 6%
CCCOc1ccc(N)cc1N | -30% | u | -65* | u | u | u
Cc1ccccc1NC(=O)/C(C#N)=C/c1ccc(-c2ccc(Cl)c(C(=O)O)c2)o1 | u | 32µM* | -29 | u | -16% | u
Cc1cccc(NC(=O)Cn2nc(-c3ccccc3)c3c(c2=O)CCCC3)c1C | x | x | x | x | -11% | x
Cc1cc(OCC(=O)Nc2ccc(CN3CCOCC3)cc2)c2c(C)cc(=O)oc2c1 | -39% | 4% | -3 | 50µM* | 8% | 23%
Cc1ccc(C(C)NC(=O)c2cccs2)cc1 (centres undefined) | 11% | -11% | 0 | 14% | 10µM* | x
Cc1ccc(C)c2c1CCCC2=O | x | -6% | 1 | x | 12% | x
O=C1[C@H]2[C@@H](c3ccccc3)N[C@]3(CCCN(Cc4ccc(Cl)cc4)C3=O)[C@H]2C(=O)N1Cc1ccccc1 | x | -13% | 2 | x | 7.9µM* | x
O=C(NS(=O)(=O)NC(=O)c1ccccc1)c1ccccc1 | x | x | x | x | 11µM* | x
CCc1ccc(-n2c(SCC(=O)N3Cc4ccccc4CC3C(=O)O)nnc2-c2ccncc2)cc1 (centres undefined) | -8% | 22µM* | -9 | 33% | -22% | 3%
Cc1ccc(N2CC(NC(=O)Nc3nc4ccccc4s3)CC2=O)cc1 (centres undefined) | x | x | x | x | -4% | x
Cc1cc(C)cc(C(=O)NC(=S)Nc2ccc(-c3cc4ccccc4oc3=O)cc2)c1 | -4% | -16% | -4 | 21% | 10µM* | -14%
CS(=O)(=O)N(CC(=O)N1CCN(c2ccccc2)CC1)c1cccc(Br)c1 | -2% | -17% | x | 5% | 28µM* | -14%
CC(=O)c1ccc(NC(=S)NCCc2ccc(Cl)cc2)cc1 | x | x | x | x | 50µM* | x
O=C(Nc1cccc(C(F)(F)F)c1)c1cc(-c2ccc[nH]2)n[nH]1 | x | x | x | x | 16µM* | x
CCCCc1c(-c2ccccc2OC)ncn1Cc1ccccc1F | x | x | x | x | -14% | x
COc1cc(NS(=O)(=O)c2ccc(NC(=S)NC(=O)c3ccc(F)cc3)cc2)nc(OC)n1 | -11% | 8% | 4 | 12% | 18µM* | 34%
COc1n[nH]c(C(=O)NCc2ccccc2)c1[N+](=O)[O-] | 5% | -12% | 4 | -10% | 0% | -12%
SMILES | Pol kappa inh | POLH inh | PI5P4Ka inh | POLI inh | 12-LOX inh | POLB inh
O=C(NCc1ccccn1)Nc1ccc(N2CCOCC2)nc1 | x | x | x | x | 15% | x
CCc1nnc(NC(=O)c2sc3nc4c(cc3c2N)CCCCCC4)s1 | -43% | 40µM* | -23 | 25µM* | -15% | 40µM*
O=S(=O)(Nc1ccc(C(O)(C(F)(F)F)C(F)(F)F)cc1)c1cccc2ccccc12 | x | x | 5 | x | 45µM* | x
CC1=Nc2ccc(C)cc2/C1=C/c1c(N)n2c(S(=O)(=O)C(C)C)nsc2nc1=O | -16% | u | -85* | u | u | u
C[n+]1c(-c2ccccc2)cc2c(=Cc3ccccc3)c3ccccc3n21 | -11% | 13% | -50* | 50µM* | u | x
Cc1ccc(S(=O)(=O)NCc2ccncc2)cc1 | 7% | -12% | 1 | 3% | 0% | 4%
Cc1ccc(C2CC(=O)Oc3cc4c(cc32)OCO4)cc1 (centres undefined) | 45µM* | x | x | x | x | x
Cc1noc(C)c1-c1nccc(NC2CC2)n1 | -1%[60.1 µM] | x | x | x | 7.1µM* | x
Oc1c(Br)cc(Cl)cc1Cc1cc(Cl)cc(Br)c1O | x | x | x | x | 28µM* | x
CSc1ccc(CNC(=O)c2ccc(Nc3cc(-c4ccc(F)cc4)ncn3)cc2)cc1 | x | x | x | x | -2% | x
COc1ccc(/C=C2\SC(=S)N(CCCC(=O)Nc3ccccc3C(=O)O)C2=O)cc1OC | 3% | 89µM* | -64* | u | x | -1%
O=C1c2cc(Br)ccc2N(Cc2ccc(Br)cc2)S(=O)(=O)C1c1cc(Cl)c(Cl)cc1[N+](=O)[O-] (centres undefined) | u | 22µM* | -61* | u | x | x
O=C1Nc2ccccc2C12CCN(Cc1ccc(C(F)(F)F)cc1)C2 (centres undefined) | x | x | x | x | 1%[6.33 µM] | x
Cc1ccc(C2C(C(=O)c3cccs3)=C(O)C(=O)N2c2nncs2)cc1 (centres undefined) | x | x | x | x | 2.2µM* | x
Cc1ccc2nc(SCC(=O)Nc3ccc4c(c3)OCCO4)nc(=O)n2c1 | -11% | -1% | 1 | 63% | -8% | x
O=C(NC1CCN(c2cc(C(F)(F)F)ncn2)CC1)c1ccccc1 | x | x | x | x | 45µM* | x
N#Cc1c(NC(=O)CCC(=O)O)sc2c1CCCC2 | -18% | -9% | -1 | 8% | 1% | 0%
Oc1ccc(N=Cc2ccc(-c3cccs3)s2)cc1 | -34% | 32µM* | x | u | u | u
COc1cc(C2CC(=O)N(c3sc4c(c3C#N)CCCC4)C3=C2C(=O)CCC3)cc(OC)c1OC (centres undefined) | x | x | x | x | 36% | x
CC1=C(Cc2cc3ccc(=O)oc3cc2O)CC(C)(C)CC1 | x | x | x | x | 6.3µM* | x
Cc1ccccc1C(=O)O/N=C(\N)c1cccc([N+](=O)[O-])c1 | 0% | -9% | x | -23% | 11% | u
Cc1ccc(C)c(C(=O)N2CCC3(CC2)NC(=O)N(c2cccc(F)c2)N3)c1 | x | x | x | x | 2.2µM* | x

Assay outcomes from PubChem.
